# Reference: PubChem BioAssay (NCATS)
# Results filed as inconclusive are left out. The source made the active and inactive calls. Calls follow the shape of the dose curve; as a rule, active = well fitted activation curve with a large enough effect; inconclusive = small, poorly fitted or top-dose-only effect; inactive = flat fitted curve, though single readings scatter. Starred links: 1 amine or outer side, 2 acyl side, 3 side chain; linkers in the order of their positions; H or OH if unused. Positions of bridges follow the written chain, without caps; N, C: chain ends. Non-standard residues stand in square brackets, D forms with d. Residues, ends and D or L forms follow the SMILES beside them. ξ: configuration not given here. *: point of attachment. X3 = C[C@@H](Oc1ccc([C@H](N[*:1])C(=O)[*:2])cc1)[C@]1(/C=C\C(=O)[*:3])CO1; d(aIle) = CC[C@H](C)[C@@H](N)C(=O)O; X2 = CC(C)[C@@H](O)C(C)C(=O)*; ξNMeF = CNC(Cc1ccccc1)C(=O)O; ξT = CC(O)C(N)C(=O)O; ξS = NC(CO)C(=O)O
# Test: HEK293 12hr Apoptosis Induction qHTS against the NCATS CANVASS Library (AID 1347361)
# Details: HEK293 caspase-3/7 Caspase-Glo luminescence; series mostly up to 46.1 µM
# Excerpt: Natural products and their derivatives continue to be wellsprings of nascent therapeutic potential. However, many laboratories have limited resources for biological evaluation, leaving their previously isolated or synthesized compounds largely or completely untested. To address this issue, the Canvass library of natural products was assembled (https://tripod.nih.gov/canvass), in collaboration with academic and industry researchers, for quantitative high-throughput screening (qHTS) across a diverse set of cell-based and biochemical assays. The pure (>85% purity by liquid chromatography/mass spectrometry [LC/MS]) Canvass library of 346 natural products were submitted by 45 academic laboratories and companies around the world. We collected pure natural products to circumvent deconvolution and structure elucidation due to time and resource limitations. The library was formatted into 1536-well plates and evaluated in 50 qHTS (in an 11-pnt concentration series) bioassays with broad scope of disease-relevant mechanisms. The resulting data set from 50 different assays was then systematically analyzed to identify overall trends and specific natural products with interesting biological activities. Reported herein are the results of each individual qHTS and their corresponding assay protocol. The Caspase-Glo (R) (Promega) is a homogeneous, luminescent assay that measures caspase activity. The detection substrate contains tetrapeptide sequence DEVD in an "add-mix-measure" format. The reagent generates a luminescent signal produced by a thermostable luciferase. The luminescence is proportional to the amount of caspase activity in the assay reaction. National Center for Advancing Translational Sciences (NCATS), Rockville, MD National Institute of Health (NIH), Bethesda, Maryland
# Cancer Cell Apoptosis Assay 1. In a 1536 well, white solid bottom tissue culture plates (Corning 7494), HEK293 cancer cells in DMEM + 10% FBS + 1% P/S media were dispensed in each well at a final concentration of 500 cells / well (5uL volume) using the Multidrop Combi (Thermo Fisher Scientific) dispenser. 2. Compounds were pin transferred (~23nL volume) via Wako Pin-tool (Wako Automation, Richmond VA) equipped with a 1536 pin head. The assay plates were treated with compounds in a concentration series with a final concentration range of […] to 103uM. 3. Doxorubicin was used as a control in a 16pnt titration (1mM; 1:2 dilution; 16-points; n = 2; column 3, rows 1 - 32) and was pin transferred via Wako Pin-tool equipped with a 1536 pin head. The final concentration range of doxorubicin is 0.1nM - 4uM. 4. The assay plates were incubated for 12 hours at 37 degrees C/5% CO2/95% Rh. 5. 3uL Caspase-Glo 3/7 (R) (Promega) detection reagent was then added to the assay plates (columns 2 - 48, rows 1 - 32) and incubated at room temperature, covered from light, for 15 min. 6. Luminescence signal was acquired via the ViewLux plate reader (PerkinElmer) using a clear filter, 20 second exposure, and 2x binning settings.
row,SMILES,outcome
1,CC[C@]12C=CCN3CC[C@]4(C(=C(C(=O)OC)C1)Nc1ccccc14)[C@@H]32,inactive
2,C=CC(C)(C)[C@@]12C[C@H]3C(=O)N/C(=C\c4cnc[nH]4)C(=O)N3[C@@H]1Nc1ccccc12,inactive
3,C[N+](C)(C)CCc1c[nH]c2ccccc12,inactive
4,CO[C@H]1C[C@H](O[C@H]2[C@@H](O)C[C@H](O[C@H]3CC[C@]4(C=O)[C@H]5CC[C@]6(C)C(C7=CC(=O)OC7)CC[C@]6(O)[C@@H]5CC[C@]4(O)C3)O[C@@H]2C)O[C@H](C)[C@H]1O[C@H]1C[C@@H](OC)[C@@H](O[C@@H]2O[C@H](CO)[C@@H](O)[C@H](O)[C@H]2O)[C@@H](C)O1 (some centres undefined),inactive
5,C=CC(C)(C)[C@@]12C[C@H]3C(=O)N/C(=C/c4cnc[nH]4)C(=O)N3[C@@H]1Nc1ccccc12,inactive
6,CO[C@H]1[C@H](O[C@H]2CC[C@]3(C=O)[C@H]4CC[C@]5(C)[C@@H](C6=CC(=O)OC6)CC[C@]5(O)[C@@H]4CC[C@]3(O)C2)O[C@H](C)[C@H](O)[C@@H]1OC,inactive
7,C=C[C@H]1CN2CCc3c([nH]c4cccc(OC)c34)[C@@H]2C[C@@H]1/C(=C\OC)C(=O)OC,inactive
8,CO[C@@H](/C=C/CC/C=C/C(=O)O)[C@@H](O)[C@H](C)/C=C(\C)[C@H](O)[C@H](C)C(=O)CCCC1CC(=O)NC(=O)C1,inactive
9,CO[C@@]12c3c(C)cc(O)c4c(=O)occ(c34)C(=O)[C@@H]1[C@]13COC(=O)c4c(O)cc(C)c(c41)C(=O)[C@H]2[C@@H]3OC(C)=O,inactive
10,C[C@]12CC(O)C3[C@@H](CC[C@@H]4C[C@@H](O)CC[C@]34CO)[C@@]1(O)CC[C@@H]2C1=CC(=O)OC1 (some centres undefined),inactive
11,CC[C@H]1CN2CCc3c([nH]c4cccc(OC)c34)[C@@H]2C[C@@H]1/C(=C\OC)C(=O)OC,inactive
12,CC[C@@H]1CN2CCc3c([nH]c4cccc(OC)c34)[C@@H]2C[C@@H]1/C(=C\OC)C(=O)OC,inactive
13,C/C=C/[C@@H]1[C@H]2C[C@@H](C)CC[C@@H]2C(C)=C[C@H]1C(=O)c1c(O)c(-c2ccc(O)cc2)c[nH]c1=O,inactive
14,c1ccc2nc3c(cc2c1)[nH]c1ccccc13,inactive
15,CCCC[C@@H]1CC[C@H]2CCCC(CCCO)N12 (some centres undefined),inactive
16,C1=C2CCCN[C@H]2C2CC1[C@H]1CCCCN1C2 (some centres undefined),inactive
17,O[C@H]1C=C[C@@]23CCN(Cc4cc5c(cc42)OCO5)[C@@H]3C1,inactive

row,SMILES,outcome
1,C/C=C(\C)C(=O)O[C@@H]1[C@@H](O)[C@@H]2O[C@H]3[C@H](O[C@@H](CCCCC)CCCCCCC(=O)CCC(=O)OC[C@@H](O2)[C@H]1OC(=O)/C=C/c1ccccc1)O[C@H](C)[C@H](OC(C)=O)[C@@H]3O,inactive
2,C=C[C@]12C=CCN3CC[C@@]4(c5ccccc5NC(=O)[C@@H]4C1)[C@@H]32,inactive
3,CC[C@H](C)[C@H]1NC(=O)[C@@H](NC(=O)C(C)[C@H](O)C(C)C)[C@@H](C)OC(=O)C2COC(=O)CNC(=O)/C=C\[C@]3(CO3)[C@@H](C)Oc3ccc(cc3)[C@H](NC1=O)C(=O)N(C)C(Cc1ccccc1)C(=O)NC(C(C)O)C(=O)N2 (some centres undefined) (X2-T[d(aIle)][X3][ξNMeF][ξT][ξS]; ester 1-C; linker 3-6 via G),inactive
4,CC[C@@H]1CN2CCC3(Nc4cccc(OC)c4C3=O)[C@@H]2C[C@@H]1/C(=C\OC)C(=O)OC (some centres undefined),inactive
5,C/C(=C\[C@H](C)C(=O)C[C@H](O)CC1CC(=O)NC(=O)C1)[C@@H]1OC(=O)/C=C/CC/C=C/C=C/[C@@H]1C,inactive
6,CCC(=O)N[C@@H](C[C@H](C)C(Cl)(Cl)Cl)C(=O)N1C(=O)C=C(OC)[C@@H]1C[C@H](C)C(Cl)Cl,inactive
7,CC(C)CC1C(=O)O[C@H](C(C)C)C(=O)N(C)C(CC(C)C)C(=O)O[C@@H](C(C)C)C(=O)N(C)C(CC(C)C)C(=O)O[C@H](C(C)C)C(=O)N(C)C(CC(C)C)C(=O)O[C@@H](C(C)C)C(=O)N1C (some centres undefined),inactive
8,CCCC[C@@H](C)/C=C1/CN2CCC[C@H]2[C@@](C)(O)[C@@H]1O,inactive
9,C/C=C1/CN2CC[C@@]34c5ccccc5N(C)[C@@H]3[C@@H]2C[C@@H]1[C@H]4C(=O)OC,inactive
10,C[C@]12CC(O)C3[C@@H](CCC4C[C@@H](O)CC[C@@]43CO)[C@@]1(O)CC[C@@H]2C1=CC(=O)OC1 (some centres undefined),inactive
11,C[C@]12CCC3[C@@H](CC[C@@H]4C[C@@H](O)CC[C@]34CO)[C@@]1(O)CC[C@@H]2C1=CC(=O)OC1 (some centres undefined),inactive
12,CO[C@H]([C@@H](C)[C@H]1O[C@]1(C)C[C@H](C)/C=C/C=C(\C)[C@H]1O[C@@H](CC(=O)O)CC[C@@H]1C)[C@@H](C)O,inactive
13,COC1=C(C2=C(OC)C(=O)c3cc4c(c(O)c3C2=O)C(=O)O[C@H](C)C4)C(=O)c2c(cc3c(c2O)C(=O)O[C@H](C)C3)C1=O,inactive
14,C/C=C1/CN2CC[C@]34C(=C(C(=O)OC)[C@H]1C[C@H]23)Nc1ccccc14,inactive
15,C=C(C)[C@H]1C(=O)c2c3c(cc4c5c(n1c24)[C@@]1(C)[C@@H](CC[C@H]2[C@](C)(/C=C/C=C(\C)C(=O)O)[C@@H](O)CC[C@@]21C)C5)C1=CC(C)(C)OC(C)(C)[C@H]1[C@@H]3O,inactive
16,CCCCC1CC[C@H]2CCCC(CCC)N12 (some centres undefined),inactive
17,COC1C(O)C(C)OC(OC2C(Oc3cccc4c(O)c5c(=O)oc6ccc(C)c7c(=O)oc(c34)c5c67)OC(C)C(O)C2O)C1O (centres undefined),inactive
